# Assay results published in PubChem BioAssay AID588850 (Sanford-Burnham Center for Chemical Genomics, 2011).
# The whole screen tested about 360,000 compounds, of which about 3,100 (0.86%) were called active. This is one part of a sample in which actives are shown more often than they occur. Unmarked numbers belong to inactive results.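 The calls were made as follows: active = at least 50% inhibition at 5 µM, scaled per plate between neutral and stimulator controls; inactive = the rest.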
# Test: inhibitors of PAF-induced NF-kB signaling, primary screen, cell-based, GFP fluorescence, uHTS (AID 588850);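 also: PAF is a Pseudomonas aeruginosa culture filtrate used as stimulus; plate controls were PAF-stimulated DMSO wells for no effect and unstimulated DMSO wells for full effect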
# Details: KKLEB NF-kB-GFP reporter, GFP fluorescence overnight, at 5 µM, stronger effect = higher value
row,SMILES,inhibition
1,Cc1cc(NC(=O)CS(=O)(=O)c2cn(C)c3ccccc23)no1,-0.5%
2,Oc1c(Cl)cc(Cl)c(Cl)c1Cc1c(O)c(Cl)cc(Cl)c1Cl,65.4% (active)
3,COc1cc(C2c3cc4c(cc3C(O)C3COC(=O)C23)OCO4)cc(OC)c1OC (configuration not stated),50.8% (active)
4,Clc1ccc2nc(CSc3ccccc3)cn2c1,-13.5%
5,CCOC(=O)N1CCC(Nc2c(NCCCN3CCN(c4ccc(OC)cc4)CC3)c(=O)c2=O)CC1,-6.5%
6,COc1cccc(NC(=S)N(Cc2ccc(C)cc2)Cc2ccccn2)c1,-2.3%
7,COC(=O)c1ccc(NC(=O)c2ccccc2NS(=O)(=O)c2ccccc2)cc1,59.8% (active)
8,O=C1/C(=C\c2ccccc2Cl)SC(=S)N1CCC(=O)N1CCCc2ccccc21,8.4%
9,CC(=O)Nc1ccc(SCC(=O)NC(=O)c2ccc(Cl)cc2)cc1,-19.2%
10,C/C(=N\NS(=O)(=O)c1ccc(Cl)cc1)c1ccc(NC(=O)c2ccco2)cc1,-14%
11,Nc1nonc1-n1nnc(C(=O)N/N=C/c2ccc(Cl)cc2)c1-c1ccc2c(c1)OCO2,52.5% (active)
12,Cc1ccc(C)c(Cn2nnc3c(=O)[nH]c(C(=O)Nc4ccc(F)cc4)nc32)c1,22.5%
13,O=C(CCCCCCCC(=O)N1CCCCC1)N1CCCCC1,-8.3%
14,Cc1ccc(-c2csc(NC(=O)C3=COCCO3)n2)cc1C,-43.3%
15,O=C1C(Cl)=C(Oc2ccccc2)C(=O)c2ccccc21,59.1% (active)
16,CCn1c(SCC(=O)Nc2ccccc2F)nc2c(c1=O)SC(C)C2 (configuration not stated),6.5%
17,COc1cccc(OC)c1C(=O)Nc1ccc(Cc2ccncc2)cc1,-1.5%
18,NC(=O)c1ncn([C@@H]2O[C@H](CNCc3cnc(N4CCOCC4)s3)[C@@H](O)[C@H]2O)n1,-11.1%
19,c1ccc(-n2cccc2)c(N2CCCCC2)c1,5.6%
20,CCCN(CCC)C(=S)Nc1cc(C(=O)OC)ccc1C(=O)OC,10.8%
21,O=C(O)CSCC(=O)Nc1ccc(C(F)(F)F)cc1,-2.9%
22,Cc1ccc(Cc2cnc(N)s2)o1,4.4%
23,CC(=O)NS(=O)(=O)c1ccccc1,10.6%
24,COc1cc(OC)cc(C(=O)N[C@H](C(=O)Nc2nc3ccccc3[nH]2)C(C)C)c1,64.3% (active)

row,SMILES,inhibition
1,c1ccc(CNc2ncnc3[nH]ncc23)cc1,0.6%
2,CCCN(c1ccc(C(C)C)cc1)S(=O)(=O)c1c(C)[nH]c(=O)[nH]c1=O,-4.9%
3,O=C(NCc1ccc(F)cc1)c1cc(C2CCCCN2C(=O)c2ccccn2)on1 (configuration not stated),4.9%
4,COc1ccc(CNC(=O)C[C@H]2C[C@H](C(=O)N3CCOCC3)[C@@]3(CCC4CCCC4)c4[nH]c5ccc(Cl)cc5c4CCN3C2=O)cc1OC,8.2%
5,CN(C)c1ccnc2sc3c(=O)n(Cc4ccccc4)cnc3c12,80.2% (active)
6,COc1ccc(CNc2ncnc3ccccc23)cc1,51.6% (active)
7,O=c1ccc2c(-c3ccccc3S(=O)(=O)O)c3ccc(O)c(O)c3oc-2c1O,22%
8,CCSc1nsc(NC(=O)Nc2cccc(C(C)=O)c2)n1,86.3% (active)
9,CCOc1ccc(CCN2C(=S)N([C@@H](CC(C)C)CN3CCC[C@@H]3CN3C(=S)NC[C@@H]3Cc3ccc(O)cc3)C[C@@H]2CC(C)C)cc1,13.3%
10,CCN(Cc1ccccc1)C(=O)CSc1nc(C)cc2c1C(=O)OC2,5%
11,CCOC(=O)c1c(C)oc2cc(Sc3ccccc3)c(O)c(O)c12,6.5%
12,Cc1ccc(Cn2c(C)c(C(=O)NCc3ccccc3C(F)(F)F)sc2=O)cc1,-26.2%
13,CC1(C)O[C@@H]2CC3C4C[C@H](F)C5=CC(=O)C=CC5(C)C4C(O)CC3(C)[C@]2(C(=O)CO)O1 (some centres not stated),71.8% (active)
14,COc1ccccc1C(=O)Nc1nc2nc(-c3ccccc3)cc(=O)n2[nH]1,-8%
15,N#C/C=C1\Sc2ccccc2C(=O)N1CC(=O)N1CCN(S(=O)(=O)c2ccccc2)CC1,8.2%
16,Cc1ccc(CNC(=O)c2ccc(CS(=O)Cc3cccc(Cl)c3)o2)cc1 (configuration not stated),1.3%
17,CCN(CC)S(=O)(=O)c1ccc(N2CCCC2)c(NC(=O)c2ccc([N+](=O)[O-])o2)c1,10.6%
18,CC(=O)c1c(OCC(=O)N(C)C2CCCCC2)ccc2c(C)cc(=O)oc12,-24.1%
19,CCOP(=O)(OCC)C(Cc1ccccc1)N=C(c1ccccc1)c1ccccc1 (configuration not stated),2.4%
20,N#Cc1cccc(NC(=O)COC(=O)c2ccccc2C(=O)c2ccc(Cl)c([N+](=O)[O-])c2)c1,86.9% (active)
21,O=C(O)C1CCCN1C1=NS(=O)(=O)c2ccccc21 (configuration not stated),9.4%
22,CCN(C(=O)c1ccc(Br)cc1)c1ccccc1,21.8%
23,Cc1ccc(S(=O)(=O)N2C3C=CC(C3)C2C(=O)O)cc1 (configuration not stated),1.4%
